The results in this text go back to PubChem BioAssay.

SMILES strings stand for the structures.

A short description of the experiment: differential killing of epithelial or mesenchymal cells, primary screen, imaging, PC-3E GFP, TEM4-18 mCherry, co-culture (AID 1345086).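 Note: cells exposed to compound for 72 h before imaging.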 As to conditions: imaging cell counts, measured here: mesenchymal TEM4-18 mCherry cell survival, at 1 µM.
With `C=C1[C@@H](C)C2[C@H](Cc3c[nH]c4ccccc34)NC(=O)[C@]23C(=O)/C=C/C(=O)[C@H](OC(C)=O)/C(C)=C/[C@@H](C)C/C=C/[C@H]3[C@@H]1O` (stereo partly specified), the normalised cell number is 1.06.
In turn, `O=C(C/C=C/c1ccc(O)c(O)c1)O[C@H](Cc1ccc(O)c(O)c1)C(=O)O` displayed a normalised cell number of 1.06.
To `C=C1OC(=O)C23C(O)C(=O)CC(OC12)C3C` (stereo unspecified) belongs 1.06; to `COC(=O)NC1[C@@H](O)C(O)C(CO)O[C@H]1Sc1ccccc1` (stereo partly specified), 0.96; to `COc1c(N2CC[C@@H](CN)C2)c(F)cc2c(=O)c(C(=O)NO)cn(C3CC3)c12`, 1.15.
As to `COc1ccc2c(c1)CCC1C2CC[C@@]2(C)C1CC[C@@H]2O` (stereo partly specified), the normalised cell number came out at 1.14.
On to `O=C1OCC[C@@H]1Oc1ccc(Oc2cnc3ccc(Cl)cc3n2)cc1`, for which the normalised cell number was found to be 1.01.
In turn, `CCN1CCN(c2c(F)cc3c(=O)c(C(=O)O)cn4c3c2OC[C@@H]4C)CC1` had a normalised cell number of 1.
`C=C/C(C)=C\CC1[C@](C)(O)CC[C@H]2C(C)(C)CCC[C@]12C` (stereo partly specified): the normalised cell number came to 1.2.
For `COC(=O)C1O[C@H](OCc2ccccc2)[C@@H](OC(C)=O)[C@@H](OC(C)=O)C1OC(C)=O` (stereo partly specified), the normalised cell number turned out to be 1.13.
Compound `NC(=O)NCCCC(N)C(=O)O` (stereo unspecified) showed a normalised cell number of 1.08.
In turn, `CC(C)=CCCC(C)C1CC[C@@]2(C)C3=C(CC[C@]12C)C1(C)CC[C@H](O)C(C)(C)C1CC3` (stereo partly specified) returned a normalised cell number of 1.14.
For `O=C(O)CNC(=O)c1ccc([C@H](O)c2ccccc2)cn1`, the normalised cell number turned out to be 0.99.
For `O=C(O)c1cn(C2CC2)c2cc(N3CCN(c4ncncn4)CC3)c(F)cc2c1=O`, the normalised cell number stood at 1.08.
`NC(=O)c1cc(F)c(F)cc1F`: the normalised cell number is 1.09.
Turning to `COC(=O)C[C@@H]1C2(C)C(=O)[C@@H](CC3=C4CC(O)O[C@@H](c5ccoc5)[C@]4(C)CCC32)[C@H](O)C1(C)C` (stereo partly specified), the normalised cell number was determined as 1.14.
